Records with an inconclusive call do not appear. Where a call stands in place of a potency, no number is given. Activity calls are given as the source filed them. Unless noted, the call rests on the fitted dose curve; in most records, active means well fitted curve in the direction sought with a large enough effect in the repeat runs; inconclusive means weak or mixed curves; inactive means no such curve, though single readings can be large; an effect the other way counts as inactive or inconclusive.
Experiments:
[1] = qHTS assay to identify small molecule agonists of the estrogen related receptor (ERR) signaling pathway from Tox21 library (AID 1224849; calls by dose curve; further: nearly all actives have a fitted effect of over 15% in size); conditions: ERR reporter cell line, ONE-Glo luciferase, 18 h; at 92.4 µM (top of the series) unless noted
Outline: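 Six hours post-seeding at 37 C/5% CO2, ERR cells receive DMSO-solubilised compounds; after 18 h at 37 C, ONE-Glo reagent is applied and luminescence recorded.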

[2] = qHTS assay to identify small molecule antagonists of the estrogen related receptor signaling pathway with the pleiotropic PPARgamma coactivator (PGC) cell viability counter screen (AID 1224822; further: potency means the concentration at half of the fitted maximal effect;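 further: viability read after 17.5 h compound exposure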); conditions: ERR/PGC reporter cell line viability counter screen; series mostly up to 46.1 µM
Outline: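 Compounds in DMSO, with positive and negative controls, were applied to PGC/ERR cells (2,000/well) and left 17.5 h at 37 C before CellTiter-Fluor detection.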

[3] = qHTS assay to identify small molecule antagonists of the estrogen related receptor (ERR) signaling pathway from Tox21 library - cell viability counter screen (AID 1224834); conditions: ERR reporter cells viability, CellTiter-Fluor, 17.5 h; series mostly up to 92.4 µM; further: nearly all actives have a fitted effect of over 30% in size
Outline: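 CellTiter-Fluor fluorescence measured; ERR cells; 17.5 h compound incubation at 37 C; 30 min reagent step.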

[4] = qHTS assay to identify small molecule antagonists of the estrogen related receptor signaling pathway with the pleiotropic PPARgamma coactivator (PGC) from Tox21 10K library (AID 1224841; call rule not given here; further: actives are mostly falling curves and most rising ones were filed inactive; nearly all actives have a fitted effect of over 50% in size); conditions: PGC/ERR reporter cell line, ONE-Glo luciferase, 18 h; series mostly up to 92.4 µM
Outline: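 Each well held 2,000 PGC/ERR cells, pre-incubated six hours (37 C, 5% CO2). Test substances in DMSO were added by pin tool and left for 18 h at 37 C before luciferase detection by One-Glo.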

[5] = qHTS assay to identify small molecule antagonists of the estrogen related receptor (ERR) signaling pathway from Tox21 library (AID 1224848); conditions: ERR reporter cell line, luciferase antagonist mode, 18 h; series mostly up to 92.4 µM; further: nearly all actives have a fitted effect of over 50% in size
Outline: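 Reading was by luminescence 30 min after ONE-Glo addition. Before that, ERR cells at 2,000 per well had rested 6 h at 37 C/5% CO2 and then received pin-tooled compounds in DMSO for 18 h at 37 C.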

[6] = qHTS RealTime-Glo MT Cell Viability Assay in HEK293 cells - 0 hour (AID 1224880); conditions: RealTime-Glo luminescence; series mostly up to 76.8 µM; further: top concentration of the series differs between compounds; nearly all actives have a fitted effect of over 45% in size
Outline: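 Tox21 screen in HEK293 using RealTime-Glo MT chemistry, with cells and reagent co-dispensed. Luminescence proportional to viable cell number was captured at intervals during 40 h compound exposure at 37 C.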

[7] = qHTS assay to identify small molecule HDAC inhibitors (AID 1259364); conditions: HCT-116 HDAC-Glo I/II luminescence, 2 h; series mostly up to 92.4 µM;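 further: wild-type HCT-116 cells with endogenous class I/II HDAC activity; top concentration of the series differs between compounds; nearly all actives have a fitted effect of over 45% in size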
Outline: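 Relative class I and II HDAC activity is taken from the luminogenic signal in HCT-116 cells, with compound exposure 2 hr and reagent development 30 min at room temperature.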

[8] = qHTS assay to identify small molecule antagonists of the progesterone receptor (PR) signaling pathway - cell viability counter screen (AID 1346798); conditions: PR-UAS-bla HEK293T viability, CellTiter-Glo luminescence, 16 h; series mostly up to 92.4 µM; further: nearly all actives have a fitted effect of over 50% in size
Outline: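 Viability was determined by ATP-based luminescence (CellTiter-Glo) in PR-UAS-bla HEK293T cells cultured in 2% charcoal-stripped serum and incubated 16 hr with compounds under R5020 stimulation.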

[9] = qHTS assay to identify small molecule agonists of the hypoxia (HIF-1) signaling pathway (AID 1224846; active means well fitted activation curve with a large enough effect in the signal ratio in the repeat runs, not every such curve was filed as active; the % refers to the signal ratio); conditions: HRE-bla ME-180 cells, beta-lactamase ratio, 17 h; series mostly up to 76.8 µM
Outline: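 Hypoxia-pathway activation was scored as increased beta-lactamase from an HRE-controlled reporter in ME-180 cells; plated at 2,000 cells per well with 0.5% dialyzed FBS, they were exposed 17 hrs to compounds and then given CCF4-AM.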

[10] = target: Nuclear receptor subfamily 1 group I member 3 (Homo sapiens) (UniProt Q14994); experiment: qHTS assay to identify small molecule antagonists of the constitutive androstane receptor (CAR) signaling pathway (AID 1224838); conditions: HepG2-CYP2B6-hCAR luciferase, CITCO-stimulated, 24 h; series mostly up to 92.4 µM;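 further: HepG2 cells stably expressing hCAR with CYP2B6 luciferase reporter stimulated by CITCO; nearly all actives have a fitted effect of over 40% in size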
Chain of Nuclear receptor subfamily 1 group I member 3 (Homo sapiens) (Q14994 whole entry, looked up): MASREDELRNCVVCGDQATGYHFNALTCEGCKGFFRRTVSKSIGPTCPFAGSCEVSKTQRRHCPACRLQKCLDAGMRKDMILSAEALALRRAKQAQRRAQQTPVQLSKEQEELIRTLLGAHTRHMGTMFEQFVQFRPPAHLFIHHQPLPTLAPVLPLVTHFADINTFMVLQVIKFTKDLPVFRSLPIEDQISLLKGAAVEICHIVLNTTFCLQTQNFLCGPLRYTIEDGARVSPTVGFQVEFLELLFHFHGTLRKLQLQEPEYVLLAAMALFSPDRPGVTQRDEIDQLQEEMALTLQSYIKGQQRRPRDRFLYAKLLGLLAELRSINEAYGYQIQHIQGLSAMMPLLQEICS
Outline: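 Reporter luminescence was quantified after 24 h exposure of hCAR/CYP2B6-2.2kb double-stable HepG2 cells to compounds at 15 concentrations in the presence of 50 nM CITCO final.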

[11] = target: Luciferin 4-monooxygenase (Photinus pyralis) (UniProt P08659); experiment: qHTS assay to identify small molecule inhibitors of firefly luciferase (AID 1224835); further: nearly all actives have a fitted effect of over 25% in size; conditions: purified P. pyralis luciferase, luminescence inhibition; series mostly up to 115 µM
Chain of Luciferin 4-monooxygenase (Photinus pyralis) (P08659 whole entry, looked up): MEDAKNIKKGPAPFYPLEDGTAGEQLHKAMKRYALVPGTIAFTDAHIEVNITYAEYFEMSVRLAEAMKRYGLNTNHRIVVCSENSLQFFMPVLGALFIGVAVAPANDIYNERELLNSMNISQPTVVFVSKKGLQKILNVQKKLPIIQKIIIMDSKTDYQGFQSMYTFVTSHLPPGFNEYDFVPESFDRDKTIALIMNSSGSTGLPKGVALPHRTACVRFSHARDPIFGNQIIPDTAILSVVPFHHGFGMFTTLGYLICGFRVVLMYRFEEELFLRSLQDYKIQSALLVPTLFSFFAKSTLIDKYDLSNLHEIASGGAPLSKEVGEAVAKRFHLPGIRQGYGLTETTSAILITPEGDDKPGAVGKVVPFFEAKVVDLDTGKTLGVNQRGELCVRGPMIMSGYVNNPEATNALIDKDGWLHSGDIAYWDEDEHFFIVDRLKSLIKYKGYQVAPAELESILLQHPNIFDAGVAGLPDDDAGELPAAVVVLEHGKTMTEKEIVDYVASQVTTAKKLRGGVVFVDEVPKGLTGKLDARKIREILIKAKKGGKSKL
Outline: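 Inhibition of purified Photinus luciferase is measured by luminescence. Substrate levels (D-luciferin, ATP) sit at their KM values. Each compound is tested in a concentration series.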

[12] = qHTS assay to identify small molecule agonists of the sonic hedgehog signaling (Shh) pathway (AID 1259368; calls by dose curve;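 further: NIH/3T3-derived 3T3Gli1-Luc cells carrying a stable Gli1-driven firefly luciferase reporter; nearly all actives have a fitted effect of over 15% in size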); conditions: NIH/3T3 Gli1-Luc reporter, luciferase, 24 h, stronger effect = higher value; series mostly up to 92.4 µM
Outline: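 Mouse fibroblast (NIH/3T3) reporter cells with stably integrated Gli1-Luc were treated 24 hr with compound; firefly luciferase luminescence served as the read-out.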

[13] = target: Thyrotropin-releasing hormone receptor (Homo sapiens) (UniProt P34981); experiment: qHTS assay to identify small molecule antagonists of the thyrotropin-releasing hormone receptor (TRHR) signaling pathway (AID 1346877; active means well fitted inhibition curve with a large enough effect in the repeat runs, not every such curve was filed as active); conditions: TRHR-HEK293, TRH-induced calcium fluorescence, antagonist mode; series mostly up to 51.3 µM
Chain of Thyrotropin-releasing hormone receptor (Homo sapiens) (P34981 whole entry, looked up): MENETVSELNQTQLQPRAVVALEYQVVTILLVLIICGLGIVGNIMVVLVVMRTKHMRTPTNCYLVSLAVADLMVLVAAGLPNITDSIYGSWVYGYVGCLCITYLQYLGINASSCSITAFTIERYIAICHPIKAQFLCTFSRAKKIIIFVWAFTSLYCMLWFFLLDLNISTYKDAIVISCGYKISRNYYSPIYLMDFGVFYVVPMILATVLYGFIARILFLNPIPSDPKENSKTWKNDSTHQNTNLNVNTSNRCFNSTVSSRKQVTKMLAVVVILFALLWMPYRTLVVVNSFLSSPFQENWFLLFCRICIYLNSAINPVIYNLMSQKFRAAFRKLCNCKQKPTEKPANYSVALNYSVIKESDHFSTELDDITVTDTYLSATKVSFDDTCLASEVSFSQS
Outline: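 Screening used HEK293 cells engineered with TRHR, with a brief 5 min room-temperature compound exposure preceding addition of TRH to 1 nM. The read-out was kinetic calcium-dye fluorescence, concentration-response from 15 doses in triplicate.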

[14] = target: Thyrotropin-releasing hormone receptor (Homo sapiens) (UniProt P34981); experiment: qHTS assay to identify small molecule agonists of the thyrotropin-releasing hormone receptor (TRHR) signaling pathway (AID 1346891; calls by dose curve;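 further: HEK293 cells expressing TRHR with calcium dye readout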); conditions: TRHR-HEK293 calcium fluorescence, agonist mode; series mostly up to 57.6 µM
Outline: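 Kinetic fluorescence (3 min, 1 s intervals) reported intracellular calcium after compound transfer onto TRHR-Hek293 cells pre-loaded with dye for 2 h at 37 °C.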

[15] = Caspase-3/7 induction in CHO-K1 cells by small molecules, qHTS assay (AID 1346980); conditions: CHO-K1 caspase-3/7 induction, Caspase-Glo luminescence, 17 h; series mostly up to 92.4 µM; further: nearly all actives have a fitted effect of over 15% in size
Outline: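 Luminescent Caspase-Glo 3/7 read (30min, room temperature) quantified apoptosis induction. Cells were wild-type CHO-K1, treated with compound for 17hr at 37 C and 5% CO2.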

[16] = target: Nuclear receptor subfamily 1 group I member 3 (Homo sapiens) (UniProt Q14994); experiment: qHTS assay to identify small molecule agonists of the constitutive androstane receptor (CAR) signaling pathway (AID 1224839); conditions: HepG2 hCAR CYP2B6-luciferase, agonist mode, 24 h; series mostly up to 92.4 µM;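 further: HepG2 cells stably carrying human CAR and a CYP2B6 luciferase reporter; nearly all actives have a fitted effect of over 15% in size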
Outline: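 Stable hCAR/CYP2B6-2.2kb HepG2 line in DMEM with 10% FBS; compounds (15 concentrations) and 0.75 uM PK11195 final, 24 h at 37 C/5% CO2, then ONE-Glo luminescence after 30 min.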

[17] = target: Estrogen receptor beta (Homo sapiens) (UniProt Q92731); experiment: qHTS assay to identify small molecule agonists of the estrogen receptor beta (ER-beta) signaling pathway (AID 1259377; active means well fitted activation curve with a large enough effect in the signal ratio in the repeat runs, not every such curve was filed as active; the % refers to the signal ratio); conditions: ER-beta-UAS-bla HEK293T, beta-lactamase FRET ratio, 16 h; series mostly up to 92.4 µM
Chain of Estrogen receptor beta (Homo sapiens) (Q92731 whole entry, looked up): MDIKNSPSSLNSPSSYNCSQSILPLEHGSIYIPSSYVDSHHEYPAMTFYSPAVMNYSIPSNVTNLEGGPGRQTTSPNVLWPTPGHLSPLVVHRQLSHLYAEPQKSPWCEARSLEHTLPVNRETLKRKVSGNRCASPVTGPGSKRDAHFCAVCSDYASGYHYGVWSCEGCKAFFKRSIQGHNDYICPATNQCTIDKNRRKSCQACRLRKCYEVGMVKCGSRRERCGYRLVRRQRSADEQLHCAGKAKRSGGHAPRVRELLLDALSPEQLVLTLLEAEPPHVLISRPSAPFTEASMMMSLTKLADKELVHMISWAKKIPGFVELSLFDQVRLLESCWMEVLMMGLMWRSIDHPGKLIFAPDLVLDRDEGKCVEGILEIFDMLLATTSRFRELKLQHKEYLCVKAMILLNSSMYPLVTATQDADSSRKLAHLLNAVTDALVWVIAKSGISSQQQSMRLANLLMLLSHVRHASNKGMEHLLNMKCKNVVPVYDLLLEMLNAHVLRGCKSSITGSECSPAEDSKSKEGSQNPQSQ
Outline: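 Measured by fluorescence intensity from a B/G FRET beta-lactamase substrate (2 h, room temperature) in ER-beta-UAS-bla HEK293T cells treated with DMSO-dissolved compounds for 16 hr at 37C and 5% CO2.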

[18] = target: Estrogen receptor (Homo sapiens) (UniProt P03372); experiment: qHTS assay to identify small molecule antagonists of the estrogen receptor alpha (ER-alpha) signaling pathway using the BG1 cell line in the presence of 0.1 nM 17-beta-estradiol (AID 1259244); conditions: VM7Luc4E2 (BG1) ERE-luciferase, antagonist mode, 0.1 nM E2, 22 h; series mostly up to 92.4 µM; further: nearly all actives have a fitted effect of over 50% in size
Chain of Estrogen receptor (Homo sapiens) (P03372 whole entry, looked up): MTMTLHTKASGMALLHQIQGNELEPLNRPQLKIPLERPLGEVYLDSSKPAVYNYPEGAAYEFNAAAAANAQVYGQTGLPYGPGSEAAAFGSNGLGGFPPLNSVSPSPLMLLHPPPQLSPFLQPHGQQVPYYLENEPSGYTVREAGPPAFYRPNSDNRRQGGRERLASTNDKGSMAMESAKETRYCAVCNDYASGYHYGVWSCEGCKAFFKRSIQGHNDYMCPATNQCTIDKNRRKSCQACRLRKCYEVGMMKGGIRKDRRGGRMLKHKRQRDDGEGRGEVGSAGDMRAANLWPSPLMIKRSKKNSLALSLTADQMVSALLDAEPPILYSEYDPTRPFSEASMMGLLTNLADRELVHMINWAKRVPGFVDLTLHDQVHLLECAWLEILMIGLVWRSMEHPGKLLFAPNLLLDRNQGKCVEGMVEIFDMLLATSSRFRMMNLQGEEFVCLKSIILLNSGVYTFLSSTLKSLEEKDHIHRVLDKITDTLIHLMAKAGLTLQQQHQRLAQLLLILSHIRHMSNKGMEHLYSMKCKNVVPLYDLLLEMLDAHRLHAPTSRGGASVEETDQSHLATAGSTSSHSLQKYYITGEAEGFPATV
Outline: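 VM7Luc4E2; 4xERE-luciferase; 0.1 nM E2 final; 22 h co-incubation, 37C; ONE-Glo luminescence after 30 min at room temperature.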

[19] = target: Estrogen receptor (Homo sapiens) (UniProt P03372); experiment: qHTS assay to identify small molecule agonists of the estrogen receptor alpha (ER-alpha) signaling pathway in the presence of an antagonist (AID 1259383; calls by dose curve); conditions: VM7Luc4E2 cells, ERE-luciferase, +ICI-182,780, 22 h; series mostly up to 92.4 µM
Outline: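 Using VM7Luc4E2 cells seeded 24hr before treatment, antagonist ICI-182,780 (10.0nM final) was added, followed by compounds at 15 concentrations. Plates incubated 22hr; ONE-Glo luminescence quantified reporter activity.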

[20] = target: Androgen receptor (Homo sapiens) (UniProt P10275); experiment: qHTS assay to identify small molecule antagonists of the androgen receptor (AR) signaling pathway (AID 743035; active means well fitted inhibition curve with a large enough effect in the signal ratio in the repeat runs, not every such curve was filed as active; the % refers to the signal ratio); conditions: HEK293 AR-UAS-bla, R1881-stimulated, beta-lactamase FRET, 16 h; series mostly up to 58.5 µM
Chain of Androgen receptor (Homo sapiens) (P10275 whole entry, looked up): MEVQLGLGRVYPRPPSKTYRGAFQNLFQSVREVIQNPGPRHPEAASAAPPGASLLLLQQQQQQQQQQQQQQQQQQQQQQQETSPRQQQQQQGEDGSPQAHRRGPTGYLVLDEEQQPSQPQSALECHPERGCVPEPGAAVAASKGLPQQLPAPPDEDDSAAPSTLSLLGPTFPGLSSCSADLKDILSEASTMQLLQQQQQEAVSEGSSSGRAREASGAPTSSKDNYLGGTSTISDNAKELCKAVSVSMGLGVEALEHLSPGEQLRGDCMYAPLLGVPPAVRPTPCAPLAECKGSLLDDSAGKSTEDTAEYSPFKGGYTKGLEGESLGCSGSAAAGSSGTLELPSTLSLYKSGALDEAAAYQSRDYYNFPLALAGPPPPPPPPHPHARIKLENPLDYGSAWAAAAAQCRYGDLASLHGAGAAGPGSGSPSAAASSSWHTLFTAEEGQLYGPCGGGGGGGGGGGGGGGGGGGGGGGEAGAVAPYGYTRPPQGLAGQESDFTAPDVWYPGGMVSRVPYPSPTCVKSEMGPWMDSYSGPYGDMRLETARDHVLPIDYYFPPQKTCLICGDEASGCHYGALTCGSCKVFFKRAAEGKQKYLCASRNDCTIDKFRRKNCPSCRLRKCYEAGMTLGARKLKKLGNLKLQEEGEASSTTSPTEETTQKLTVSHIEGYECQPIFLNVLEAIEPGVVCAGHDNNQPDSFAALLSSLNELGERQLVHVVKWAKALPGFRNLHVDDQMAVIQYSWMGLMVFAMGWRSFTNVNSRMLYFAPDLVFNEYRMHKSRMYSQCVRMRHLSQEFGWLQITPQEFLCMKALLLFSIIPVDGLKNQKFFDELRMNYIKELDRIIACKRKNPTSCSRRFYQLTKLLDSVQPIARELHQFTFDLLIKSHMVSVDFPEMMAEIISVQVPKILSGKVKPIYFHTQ
Outline: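 Using qHTS, AR-UAS-bla GripTite HEK293 cells received compound, then R1881, and were cultured 16 h at 37C/5% CO2 before a 2 h room-temperature LiveBLAzer B/G FRET substrate step and fluorescence measurement.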

O=Nc1ccc(Nc2ccccc2)cc1
activity change, positive = activation [1]: -79.9% (active)

CC(=O)c1c(O)c(C)c(O)c(Cc2c(O)c3c(c(C(=O)/C=C/c4ccccc4)c2O)OC(C)(C)C=C3)c1O
Potency [2]: 3.48 µM (active)

C[N+]1(C)[C@@H]2CC(OC(=O)[C@H](CO)c3ccccc3)C[C@H]1[C@@H]1O[C@@H]12 (stereo not given in full)
Potency [3]: inactive

O=C(O)/C=C/C(=O)O
Potency [3]: inactive
Potency [4]: inactive
Potency [5]: inactive

Oc1c(Cl)cc(Cl)cc1Cl
outcome [6]: inactive
outcome [7]: inactive
Potency [8]: inactive

CCC1C(=O)OCC1Cc1cncn1C (stereo not given)
Potency [3]: inactive
Potency [4]: inactive
Potency [5]: inactive

N#CCCNCCC#N
outcome [9]: inactive

CCNC(=O)[C@H]1O[C@@H](n2cnc3c(N)ncnc32)[C@H](O)C1O (stereo not given in full)
Potency [2]: inactive

CC(C)(C)c1ccc(O)cc1
outcome [6]: inactive
Potency [8]: inactive

CC1(C)[C@H](C(=O)OCc2cccc(Oc3ccccc3)c2)[C@@H]1C=C(Cl)Cl
Potency [10]: inactive

c1ccc(CCCN2CCN(CCOC(c3ccccc3)c3ccccc3)CC2)cc1
Potency [2]: inactive

O=[N+]([O-])c1ccccc1Cl
Potency [11]: inactive
outcome [6]: inactive
outcome [12]: inactive
Potency [8]: inactive
outcome [13]: inactive
outcome [14]: inactive
outcome [15]: inactive

O=[N+]([O-])/C=C/c1ccc2c(c1)OCO2
Potency [2]: 22 µM (active)

Clc1nc(Cl)c(Cl)c(Cl)c1Cl
Potency [16]: inactive

C/C=C(/C)C(=O)O[C@H]1C(C)=C2[C@H]([C@@H]1OC(=O)CCCCCCC)[C@@](C)(OC(C)=O)C[C@H](OC(=O)CCC)[C@@]1(O)[C@H]2OC(=O)[C@@]1(C)O
Potency [2]: 8.1 µM (active)

Cc1ccc([N+](=O)[O-])cc1N
outcome [17]: inactive

Cc1ccc(O)cc1C
Potency [11]: inactive
outcome [6]: inactive
Potency [8]: inactive

Cc1ccc2ccccc2c1C
Potency [11]: inactive
outcome [6]: inactive
outcome [7]: inactive
Potency [8]: inactive

O=C(O)/C=C\C(=O)O
Potency [3]: inactive
Potency [4]: inactive
Potency [5]: inactive

CCC1(c2cnc[nH]2)Cc2ccccc2C1
Potency [18]: inactive
outcome [19]: inactive

c1ccccc1
Potency [18]: inactive
outcome [19]: inactive

C[N+]1(C)[C@@H]2CC[C@H]1CC(OC(=O)c1c[nH]c3ccccc13)C2 (stereo not given in full)
Potency [20]: inactive

C[C@]12CC[C@H](OS(=O)(=O)O)CC1=CC[C@@H]1[C@@H]2CC[C@]2(C)C(=O)CC[C@@H]12
Potency [20]: inactive
